MEKK2 mut-MEK5 – signal of MEK5 binding to mutant human MEKK2 PB1 domain. 0.35% of 290,000 active. percent response, % at 10 µM. bead flow cytometry, Alexa488-MEK5 binding to MEKK2 mutant; in the data active = percent response above about 24%, passing the limit was not always enough
NRP1-CendR mod – alters CendR peptide binding to human NRP-1; O14786; FAM-RPARPAR peptide binding to NRP-1, fluorescence polarization; inhibition, % at 25 µM; 0.85% of 360,000 active;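 active = inhibition or corrected inhibition above about 18%, plus a signal ratio from 0.5 to 1.5, limit read from the data, passing the limit was not always enough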
MEKK2wt PB1 HTS – raises or lowers MEK5 binding to wildtype human MEKK2 PB1 domain; bead flow cytometry, Alexa488-MEK5 binding to MEKK2 WT; actives lie on both sides; Q9Y2U5; binding response (% of control), % at 10 µM; AID 1531; 1.1% of 290,000 active; in the data active = binding response below about 67% or above about 130%
MEKK3 PB1 HTS – raises or lowers MEK5 binding to the human MEKK3 PB1 domain. 1.4% of 290,000 active. binding response (% of control), % at 10 µM. bead-based flow cytometry, Alexa488-MEK5 binding to MEKK3; actives lie on both sides; 0 = blocked by unlabeled MEK5, 100 = vehicle;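 active = binding response more than 3 SD above or below the average of its plate-row segment, actives on both sides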;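 note: Alexa488 bead fluorescence after subtracting the streptavidin-only scavenger bead signal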
SKN-1 block – blocks SKN-1 activity in C. elegans | C. elegans VP596 Pgst-4::GFP/RFP ratio, acrylamide-induced, 24 h | inhibition, % at 21.8 µM | 0.49% of 360,000 active | AID 624304;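 active = interference check ratio from 0.5 to 1.5 plus GFP to RFP signal ratio inhibition reaching or exceeding a fixed threshold, cut at about 30% in these data, passing the limit was not always enough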
* marks the source's active call; other numbers are inactive results; nt = no result given; [ ] = another dose, or the depositor's remark. Shown are actives, neighbours in structure and some others; about 3.2% of the full set was active somewhere.

SMILES	MEKK2 mut-MEK5	NRP1-CendR mod	MEKK2wt PB1 HTS	MEKK3 PB1 HTS	SKN-1 block
CCOC(=O)Cc1csc(NC(=O)c2c(O)c3c(n(CC(C)C)c2=O)CCCC3)n1	2	13	-3.0*	100	2
COc1ccc(-c2ccc(OC)c(OC)c2OC)c(OC)c1OC	nt	20*	nt	nt	-2
Nc1cc(=O)[nH]c(SCC(=O)Nc2ccc(Oc3ccccc3)cc2)n1	1	11	94	96	28
COc1ccc(C2CC(=O)C(C=NCCO)=C(O)C2)cc1 (stereo not drawn)	16	-5	100	101	-2
N/C(=N\OC(=O)c1ccc(Br)cc1)c1ccncc1	-3	2	105	107	24
COc1ccc(OC)c(/C=N/NC(=O)CCc2c(C)n[nH]c2C)c1	-14	13	76	71	-1
COc1cccc(O)c1CN1CCC(n2nccc2NC(=O)c2ccc3c(c2)OCO3)CC1	11	12	121	102	18
CCCCCC1CCC(c2ccc(/C(N)=N/O)cc2)CC1 (stereo not drawn)	14	-7	106	103	11
CSc1cccc(NC(=O)CSc2ncccc2C(=O)Oc2cccc([N+](=O)[O-])c2)c1	0	-12	104	121	2
C=C1C[C@@]23CCC4[C@@](C)(CCC[C@@]4(C)C(=O)O)C2CC[C@]1(O)C3 (stereo partly drawn)	nt	32*	nt	nt	12
O=C(CN1C(=O)c2ccccc2C1=O)Nc1cccc(S(=O)(=O)Nc2ccccc2Cl)c1	-2	33*	96	92	-7
Cc1ccc(F)c(S(=O)(=O)NC(=O)C2(C)CCN2C(=O)c2ccc(C3CCCCC3)cc2)c1 (stereo not drawn)	nt	26*	nt	nt	7
CN(Cc1ccccc1)C(=O)c1csc([C@H]2C[C@H](O)[C@@H](CO)O2)n1	nt	-5	nt	nt	13
CC1CCN(CCCNC(=O)c2cc3c(Cl)nc4ccccc4c3s2)CC1	26	7	154*	105	-4
CCOc1ccccc1C(=O)Nc1ccc(-n2nncc2C(C)(C)C)cc1	-1	0	103	109	35*
CC(=O)NC(CC(=O)Nc1cccc(S(=O)(=O)N2CCOCC2)c1)c1ccccc1 (stereo not drawn)	nt	24*	nt	nt	13
Cc1cnc(C(=O)Nc2ccccc2-c2ccc(C)o2)cn1	1	1	108	102	36*
c1ccc(Oc2cc(-c3ccccc3)ncn2)cc1	11	13	107	103	50*
CNC(=S)NNC(=O)c1sc2cc(C(F)(F)F)cnc2c1-c1cccnc1	2	1	103	103	-8
Cc1ccc2oc(C(=O)N3CCCCCC3)c(C)c2c1	10	26*	111	106	-18
CCCCn1c(N)c(N(C(=O)CSc2nnnn2-c2ccccc2C)C2CCCC2)c(=O)[nH]c1=O	nt	-10	nt	nt	11
COC/C=C/C1=CC2=CC(=O)C(C)(OC(=O)c3cnc4ccccc4n3)C(=O)C2=CN1c1cccc(C#N)c1 (stereo not drawn)	-1	nt	93	96	nt
CC(C)C[C@H](NC(=O)c1nc[nH]c1C(=O)N[C@@H](CC(C)C)C(=O)OCc1ccccc1)C(=O)OCc1ccccc1	-8	-4	88	100	-12
Cn1c(CCN2CCCC2)nc2cc(NC(=O)COc3ccc(Cl)cc3)ccc21	nt	19*	nt	nt	12
COc1cccc(NC(=O)CSc2nc(O)c(C)c(=O)n2-c2ccc(C)cc2)c1	1	24*	104	100	14
SMILES	MEKK2 mut-MEK5	NRP1-CendR mod	MEKK2wt PB1 HTS	MEKK3 PB1 HTS	SKN-1 block
CC(=O)c1ccc(OCc2cc(C(=O)NCCc3ccc(Cl)cc3)no2)cc1	5	12	101	102	7
COc1ccc2nc3c(cc2c1)c(NC(=O)c1cccs1)nn3CC(C)C	nt	45*	nt	nt	18
Cc1ccc(-c2csc(NC(=O)c3c(C)noc3C)n2)cc1	nt	10	nt	nt	-6
CCOc1ccc(CN2CCN(CC(O)Cn3c4ccccc4c4ccccc43)CC2)cc1 (stereo not drawn)	9	5	138*	104	1
NS(=O)(=O)c1ccc(NC(=O)COC(=O)C2CCCCC2)cc1	-1	18	94	92	-7
Cn1cccc1/C=C1\SC(=S)N(NC(=O)c2cccc(Cl)c2)C1=O	-3	-50	83	92	38*
CCOc1cc2[nH]c(=S)n(CCC(=O)NC3CCCCC3)c(=O)c2cc1OCC	nt	-12	nt	nt	8
O=C(COC(=O)c1ccc2c(c1)C(=O)N(c1cccc3ncccc13)C2=O)c1ccc(Cl)cc1	-2	-14	80	70*[inhibitor]	4
CCn1c(=O)c(CCC(=O)NCCN2CCOCC2)c(C)c2c(C)nn(-c3cccc(C)c3)c21	-9	28*	97	92	0
O=C(NCC(c1cccnc1)N1CCN(c2ccc(F)cc2)CC1)c1ccc2c(c1)OCO2 (stereo not drawn)	-14	1	87	77	42*
Cc1ccc2c(c1)Sc1c(ccc3ccccc13)N2	6	48*	111	105	-2
C[C@H]1COc2cccc(N3CCSCC3)c2S(=O)(=O)N1	nt	-12	nt	nt	-9
CCCN(CC(=O)Nc1cc(C)on1)CC(=O)Nc1ccc(F)c(F)c1F	nt	23*	nt	nt	-5
CCN(CC)C(=O)c1[nH]cnc1C(=O)Nc1ccc(Cl)cc1	nt	10	nt	nt	1
N#CC1=C(N)OC2=C(CCc3ccccc32)C1c1ccccc1Cl (stereo not drawn)	1	-32	105	144*	18
O=C(Nc1ccccc1N1CCOCC1)c1ccc(N2CCCC2=O)cc1	nt	25*	nt	nt	3
CCOC(=O)C1(Cc2ccccc2)NC(c2ccccc2F)C2C(=O)N(CC)C(=O)C21 (stereo not drawn)	0	19*	97	94	-21
Cc1ccc(O)c(C(=O)C=Cc2ccccc2)c1	nt	8	nt	nt	-4
CCCCNC(=O)C(NC(=O)c1cccnc1)C(=O)c1ccccc1 (stereo not drawn)	nt	7	nt	nt	-1
O=C1NC[C@@H](CCCCN2C[C@H](Cc3ccccc3)N(CCc3ccc(O)cc3)C(=O)C2=O)N(Cc2ccccc2)C1=O	nt	18*	nt	nt	2
O=C1C(C2=C(O)c3ccccc3C2=O)=Nc2ccccc21	2	39*	97	99	26
CC(Nc1cccc2ccccc12)C(=O)N/N=C/c1ccccn1 (stereo not drawn)	10	40*	109	110	-6
CCOC(=O)c1csc(NC(=O)c2ccc3c(c2)OCCO3)n1	0	29*	99	102	6
COc1ccc(-c2ccc(C#N)c(SCC(=O)Nc3sc4c(c3C#N)CCC4)n2)cc1	-4	-2	97	100	33

Screening results deposited in PubChem BioAssay by several laboratories.
